# Reference: paper PMC5540273 (PLoS ONE, 2017)
# Experiments:
# [1] = test system: TGFBR2
# [2] = test system: TNNI3K
# [3] = test system: TRPM6
# [4] = test system: TXK
# [5] = test system: TYK2(JH1domain-catalytic)
# [6] = test system: ULK2
# [7] = test system: WNK4
# 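Further: kd values determined as follow-up on hits from a single-replicate KINOMEscan panel screen.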
structure (smiles),measurement,setting,value
N#Cc1ccc(-c2cc(-c3c[nH]nc3-c3ccccn3)ccn2)cc1 [GW693028],Kd,[1],0.58 µM
c1ccc(-c2cc(-c3c[nH]nc3-c3ccccn3)ccn2)cc1 [GW576604],Kd,[2],> 10 µM
CCn1cnc2c(N)ncnc21 [GW345098],Kd,[3],0.24 µM
O=C(NCCNc1ccnc(Nc2ccc(F)cc2)n1)c1cc2ccccc2s1 [GSK1379874],Kd,[4],> 10 µM
CN(C1=C(c2ccccc2)C(=O)NC1=O)c1ccccc1 [SB-334860],Kd,[4],> 10 µM
Cc1ccc(NC(=O)c2ccnc(N3CCN(C)CC3)c2)cc1-c1ccc(C(=O)NCC2CC2)cc1 [GW775604],Kd,[5],> 10 µM
same,Kd,[6],> 10 µM
NS(=O)(=O)c1cccc(-c2ccc3nccc(-c4cccc(S(N)(=O)=O)c4)c3c2)c1 [GW867253],Kd,[6],> 10 µM
O=C1NC(=O)C(N2CCc3ccccc32)=C1c1cccc(Cl)c1 [SB-408010],Kd,[7],> 10 µM
